Assay outcomes: PubChem BioAssay, The Scripps Research Institute Molecular Screening Center
M1 PAM: positive allosteric modulators of human M1 muscarinic receptor; P11229; CHO-K1 hM1, Fluo-8 calcium fluorescence, ACh EC20; 0% = ACh EC20, 100% = maximal ACh; activation, % at 3 µM; actives 0.088% (n = 360,000); AID 588819; in the data active = activation above about 19%, passing the limit was not always enough
Target sequence (P11229 whole entry, looked up): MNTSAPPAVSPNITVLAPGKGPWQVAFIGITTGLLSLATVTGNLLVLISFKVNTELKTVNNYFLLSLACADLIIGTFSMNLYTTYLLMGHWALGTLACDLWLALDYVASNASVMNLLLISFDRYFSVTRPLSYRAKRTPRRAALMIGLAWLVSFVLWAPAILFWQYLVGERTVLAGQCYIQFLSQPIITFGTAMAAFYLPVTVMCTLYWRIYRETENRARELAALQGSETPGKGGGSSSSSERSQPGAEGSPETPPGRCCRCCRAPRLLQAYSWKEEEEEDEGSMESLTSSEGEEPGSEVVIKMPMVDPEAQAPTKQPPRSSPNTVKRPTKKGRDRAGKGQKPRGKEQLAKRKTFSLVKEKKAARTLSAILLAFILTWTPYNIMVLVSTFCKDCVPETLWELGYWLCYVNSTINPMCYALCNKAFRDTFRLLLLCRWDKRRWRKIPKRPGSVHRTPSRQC
CHO-K1 Ca ag: counter-screen for M1 agonists: effect in parental CHO-K1 cells. activation, % at 3 µM. actives 0.48% (n = 360,000). Fluo-8 calcium fluorescence; scaled to maximal ATP response, vehicle zero; in the data active = activation above about 15%;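 also: untransfected CHO-K1 host cells lacking M1 receptor as counterscreen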
CHO-K1 Ca antag: M1 antagonist counterscreen hit in parental CHO-K1 cells. ATP-induced calcium, Fluo-8 fluorescence. inhibition, % at 3 µM. actives 0.6% (n = 360,000). AID 602250;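 active = inhibition above a per-plate cutoff, the plate's mean sample inhibition plus 3 SD, cut at about 24% in these data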;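 also: 0% = DMSO plus EC80 ATP and 100% = DMSO alone without ATP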
CHO-K1 Ca PAM: M1 PAM counterscreen hit in parental CHO-K1 cells | ATP EC20, Fluo-8 calcium fluorescence; 0% at ATP EC20, 100% at ATP max | activation, % at 3 µM | actives 0.02% (n = 360,000) | AID 602247;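 active = activation above the run cutoff, the mean activation of all test compounds plus 3 SD, cut at about 40% in these data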;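 also: peak over basal fluorescence ratio in a 140 s read after ATP addition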
CHRM1 agonist: activates human CHRM1 receptor | activation, % at 3 µM | AID 588814 | P11229 | actives 0.33% (n = 360,000) | CHO-K1 hM1, Fluo-8 calcium fluorescence, agonist mode; 0% DMSO, 100% acetylcholine EC100;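 active = activation above the run's mean compound activation plus 3 SD, cut at about 16% in these data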;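 also: peak over basal fluorescence ratio within a 140 s kinetic read after compound addition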
M1 antag: blocks human M1 muscarinic receptor; AID 588852; CHO-K1 hM1, Fluo-8 calcium fluorescence, ACh EC80 antagonist; P11229; actives 1.3% (n = 360,000); inhibition, % at 3 µM;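 active = percent inhibition above its own plate's cutoff, namely the mean of that plate's compound wells plus 3 SD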;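 also: peak over basal fluorescence ratio during 140 s after agonist addition; 0% = ACh EC80 plus DMSO and 100% = DMSO alone without agonist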
Starred values were filed as active, the others as inactive; . = no result shown. A selection: hits, their analogues and other compounds. The true share with any hit is near 2.3%.

SMILES | M1 PAM | CHO-K1 Ca ag | CHO-K1 Ca antag | CHO-K1 Ca PAM | CHRM1 agonist | M1 antag
Cc1ccc(/C=C2/NC(=O)N(Cc3ccccc3)C2=O)s1 | -7.1 | 1.6 | 27.4* | -7.5 | -1.5 | 10.9
CCN(CC)CCNC(=O)c1ccc(NC(=O)COc2ccc3c(c2)CCC3)cc1 | -26.1 | 0.3 | 0.8 | 7.0 | -7.5 | 44.6*
C=CCc1ccccc1OCCNCCCOC | -14.8 | -0.3 | 23.7* | -16.3 | -12.2 | 20.0
Nc1nonc1-n1nnc(C(=O)N/N=C/c2ccc(F)cc2)c1-c1cccs1 | 3.5 | 7.3 | -12.1 | 5.6 | 19.2* | -1.0
CC1=C(C(=O)N2CCCCCC2)CC(CC(=O)NC(c2ccccc2)c2ccccc2)C(=O)N1Cc1ccccc1 (stereo not given) | 10.2 | 0.2 | 11.1 | 11.9 | -3.4 | -12.4
COc1cc(C2CC(=O)C=C(O)C2)cc(OC)c1OC (stereo not given) | 5.1 | -0.6 | 24.8* | -8.5 | 0.9 | -3.1
CS(=O)(=O)c1ccc(-c2cccc(NC(=O)c3ccco3)c2)nn1 | 9.6 | 1.0 | -7.6 | -4.1 | -2.2 | -13.9
Cc1ccc(S(=O)(=O)NC[C@H]2O[C@@H](n3ccc(N)nc3=O)[C@H](O)[C@@H]2O)s1 | 2.5 | 0.7 | -10.6 | 10.7 | -3.3 | -3.4
COc1ccc(N2CCN(C(=O)C3CC(=O)N(c4ccc(C)cc4)C3)CC2)cc1 (stereo not given) | 2.7 | 0.2 | -18.2 | 17.6 | -1.8 | -6.2
COc1cccc(NC(=O)C2CCN(S(=O)(=O)c3ccc(N4CCCC4=O)cc3)CC2)c1 | -12.0 | 12.6 | -8.3 | -0.5 | 2.6 | 4.9
CN1CCN(CCc2nc3cc(NC(=O)c4ccco4)ccc3n2C)CC1 | 11.3 | 0.4 | -15.6 | 14.6 | -3.0 | -10.9
C=C(c1ccccc1Cl)[n+]1ccccc1 | 0.2 | 0.1 | -7.2 | 0.0 | -10.3 | -19.5
CC1=C(C)CC(C(=O)NC2CCCC2)C(C(=O)O)C1 (stereo not given) | 10.3 | 0.5 | -5.4 | 14.6 | -0.4 | -7.2
CC(C)c1ccc(N2C(=O)CSC23C(=O)N2CCCc4cccc3c42)cc1 (stereo not given) | -20.7 | 0.6 | -5.1 | 20.6 | -8.4 | 98.4*
CCC(C(=O)Nc1ccc(C(=O)N2CCCC2)cc1)c1ccccc1 (stereo not given) | -7.6 | 10.9 | -3.4 | 2.1 | 17.9* | 13.2
O=C(CO/N=C/c1ccccc1OC(F)F)NCc1ccco1 | 25.6* | 0.7 | -15.0 | 10.4 | -0.8 | -53.3
CCC(=O)N1CCN(c2ccc(NC(=O)COc3cccc(C)c3C)cc2)CC1 | -9.5 | 8.6 | 15.0 | -3.3 | -4.7 | 15.9
O=C(c1cccs1)N1C[C@@H](O)[C@H](n2cc(C3CC3)nn2)C[C@@H]1c1ccc(Cl)cc1 | 3.0 | 1.2 | -13.4 | 25.4 | -2.5 | -9.6
COc1ccc(C(CNC(=O)COc2ccccc2C)N2CCCCC2)cc1 (stereo not given) | 4.9 | 0.1 | -7.7 | 0.4 | -6.7 | 1.8
CN1CCC(OC(=O)COc2ccc(F)cc2)CC1 | 7.6 | 1.4 | -18.8 | 21.0 | -7.9 | -13.4
Cc1cc(C)nc(NCCCc2ccccc2)n1 | -6.3 | 0.7 | -9.6 | 24.3 | -5.5 | 7.4
COc1cccc(-c2nc(CS(=O)(=O)CC(=O)NCCCN3CC(C)CC(C)C3)c(C)o2)c1 (stereo not given) | -19.0 | -0.3 | 1.7 | -12.2 | -5.7 | 41.0*
CCOc1cc(/C=C2\SC(=S)N(Nc3ccccc3)C2=O)ccc1O | 3.6 | 13.2 | 20.8 | -2.2 | 29.1* | 2.0
COc1ccccc1N1CCN(CCN2C(=O)C3CCCN3C2=O)CC1 (stereo not given) | -0.9 | 0.5 | -11.3 | 25.5 | -4.0 | -6.2
C/C(=C\c1ccccc1)C(=O)Nc1ccc(Cl)cn1 | -8.7 | 1.1 | -7.4 | 17.7 | -8.7 | 31.4*
SMILES | M1 PAM | CHO-K1 Ca ag | CHO-K1 Ca antag | CHO-K1 Ca PAM | CHRM1 agonist | M1 antag
c1ccc(SCCc2ccncc2)cc1 | -29.3 | 1.2 | 5.8 | 4.3 | -8.6 | 101.0*
COCCN(C(=O)CCl)C(C(=O)NC1CCCCC1)c1ccccc1C (stereo not given) | 5.7 | -0.3 | 13.9 | -7.5 | -7.2 | -9.4
Cc1ccc(NC(=O)c2nc(S(=O)(=O)Cc3ccccc3C)ncc2Cl)cc1C | 6.8 | -0.1 | 26.0* | -20.5 | -2.9 | 9.7
C=CCn1c(=O)[nH]c2cc(C(=O)N3CCN(c4cccc(Cl)c4)CC3)ccc2c1=O | -22.6 | 2.9 | 5.5 | 5.0 | -5.3 | 20.7*
CCCCCNCc1ccc(Br)cc1 | 2.8 | 0.8 | 0.1 | -11.1 | 6.7 | 5.4
Cc1[nH]c2ccccc2c1C(C[N+](=O)[O-])c1cccc(O)c1 (stereo not given) | -13.4 | 7.4 | 6.4 | -1.4 | -0.9 | 37.4*
Cn1c(=O)c2c(ncn2CC(=O)OCC(=O)NCc2ccc(F)cc2)n(C)c1=O | 8.8 | 0.2 | 9.7 | -8.1 | -4.1 | -11.0
O=C(O)c1ccc(N/N=C/c2cn(Cc3ccc(F)cc3)c3ccccc23)cc1 | 10.7 | 1.3 | 0.9 | 3.8 | 0.3 | 3.7
CCCCC1(c2ccc(F)cc2)NC(=O)N(CC(=O)Nc2ccc(N3CCOCC3)cc2)C1=O (stereo not given) | 9.2 | 7.5 | -10.3 | 26.4 | 16.5* | -2.0
COC(=O)C1C2CCC(C2)C1C(=O)OCC(=O)c1ccc(C)cc1 (stereo not given) | -6.1 | 0.3 | 27.0* | -3.9 | 0.1 | 13.6
CCOC(=O)C1CCCN(CCC(=O)Nc2cccc(Cl)c2C)C1 (stereo not given) | -15.8 | 1.0 | -5.7 | 5.3 | 21.8* | 24.2
COC(=O)c1ccc(N2CCN(C)CC2)c(NC(=O)COc2cccc(C)c2)c1 | 5.5 | 1.3 | -8.7 | 6.9 | -7.0 | -12.7
O=C(CCl)Nc1ccccc1Sc1ccccc1 | -13.3 | -0.4 | 23.9* | -6.5 | -6.9 | 16.7
CC(C)CCNC(=O)CN(Cc1ccc(F)cc1)C(=O)CCC(=O)Nc1ccccn1 | 6.2 | 0.7 | -7.5 | -2.2 | -3.9 | -10.7
COc1cccc(C(=O)N2CCN(C3CCC(c4ccccc4)CC3)CC2)c1OC (stereo not given) | -10.8 | 1.1 | -12.2 | 2.4 | 42.8* | 21.6
CC(=O)Nc1cccc(-c2ccnc3c2CC(C)(C(=O)Nc2ccc(Cl)cc2)O3)c1 (stereo not given) | 12.6 | 1.3 | -13.0 | 8.1 | 4.2 | -10.1
COC(=O)Cn1c(=O)n(CCc2ccccc2)c(=O)c2c3c(sc21)CCCC3 | -21.7 | -0.2 | -15.8 | 19.2 | -8.6 | 76.9*
COC(=O)c1ccc(C(C(=O)NCc2ccccc2)N(Cc2cccs2)C(=O)c2cnccn2)cc1 (stereo not given) | -15.2 | 4.2 | 9.6 | 6.0 | 2.9 | 20.6*
